# Where “and” joins values, the source holds several entries; their conditions need not be identical. Equal entries are not always repeated. Results filed as inconclusive are left out. Unmarked numbers belong to inactive results. Calls of active or inactive are those of the source. Unless noted, calls follow the shape of the dose curve; as a rule, active = well fitted curve in the direction sought with a large enough effect in the repeat runs; inconclusive = weak or mixed curves; inactive = no such curve, though single readings can be large; an effect the other way counts as inactive or inconclusive.
# Target: Estrogen receptor (Homo sapiens) (UniProt P03372)
# Sequence (P03372 whole entry, looked up): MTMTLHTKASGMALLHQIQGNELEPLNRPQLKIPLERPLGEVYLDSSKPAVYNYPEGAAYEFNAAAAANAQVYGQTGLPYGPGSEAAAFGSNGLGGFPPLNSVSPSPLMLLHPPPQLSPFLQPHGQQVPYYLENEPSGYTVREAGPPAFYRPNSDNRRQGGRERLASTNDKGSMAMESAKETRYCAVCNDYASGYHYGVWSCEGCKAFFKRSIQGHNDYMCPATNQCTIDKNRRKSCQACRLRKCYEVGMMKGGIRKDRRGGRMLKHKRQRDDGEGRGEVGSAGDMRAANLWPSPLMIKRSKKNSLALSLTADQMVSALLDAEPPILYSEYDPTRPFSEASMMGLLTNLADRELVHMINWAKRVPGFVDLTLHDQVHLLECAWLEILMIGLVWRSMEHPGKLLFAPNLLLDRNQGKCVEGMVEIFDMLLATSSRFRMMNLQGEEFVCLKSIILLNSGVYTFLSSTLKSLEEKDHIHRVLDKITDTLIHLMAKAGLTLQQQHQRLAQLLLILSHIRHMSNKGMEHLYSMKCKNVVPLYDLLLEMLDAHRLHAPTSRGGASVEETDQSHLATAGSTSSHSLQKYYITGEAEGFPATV
# Experiment: qHTS assay to identify small molecule agonists of the estrogen receptor alpha (ER-alpha) signaling pathway using the BG1 cell line (AID 743079); also: nearly all actives have a fitted effect of over 20% in size
# Conditions: BG1Luc4E2 cells, ERE-luciferase agonist, 22 h; series mostly up to 70.3 µM; activation: at the top concentration
# % is scaled to controls: 0 for no effect and ±100 for the full control effect; potency is read from the fitted curve at half-maximal effect.
SMILES,activation,Potency
CCC(C)(C)O,15.4%,–
CCCCCCCCCCCCCCCl,1.02% [at 95 µM],–
CN[C@@H](C)[C@H](O)c1ccccc1,–,26.6 µM (active)
CCOP(=S)(S)OCC,-1.73% [at 95 µM],–
CCC[N+](CCC)(CCC)CCC,-2.45%,–
C[N+](C)(C)CC1CO1 (configuration not stated),-1.49%,–
COCc1cnc(C2=NC(C)(C(C)C)C(=O)N2)c(C(=O)O)c1 (configuration not stated),1.65%,–
CC(C)(C)NCC(O)c1ccccc1Cl (configuration not stated),14.1%,–
CCN(C(C)=O)c1cccc(-c2ccnc3c(C#N)cnn23)c1,-13.4%,–
N#CC(C#N)=Cc1ccc(O)c(O)c1,-6.88%,–
O=S(=O)(Cl)Cl,0.0597%,–
CCC(C)(C)c1ccc(O)c(C(C)(C)CC)c1,–,inactive
CC(C)OC(=O)Cc1ccccc1,-7.46% [at 95 µM],–
NC(=S)c1c(Cl)cccc1Cl,-8.63%,–
CCCC(C)(COC(N)=O)COC(=O)NC(C)C (configuration not stated),–,inactive
CON(C)C(=O)Nc1ccc(Cl)cc1,4.45%,–
Cc1nc(N(C)C)nc(OC(=O)N(C)C)c1C,-1.21%,–
CCOP(=O)(O)C(N)=O,-2.46%,–
COC(=O)Cc1ccccc1,-0.523%,–
Clc1ccccc1,-13.9%,–
CC(C)C1(C)N=C(c2ncccc2C(=O)O)NC1=O (configuration not stated),-12.7%,–
O=C(NC(=O)c1cc(F)c(F)cc1Cl)Nc1cc(F)ccc1N1CCC(C(=O)O)CC1,-9.96%,–
CCOC(=O)NC(O)C(Cl)(Cl)Cl (configuration not stated),-7.31%,–
O=C(CCl)CCl,–,inactive
CC(Cc1ccccc1)NCc1ccccc1Cl (configuration not stated),–,26.6 µM (active)
CCOC(=O)c1cncn1C(C)c1ccccc1 (configuration not stated),-3.1% [at 32.5 µM],–

# Test system: not listed separately
# Experiment: qHTS assay to identify small molecule antagonists of the estrogen receptor alpha (ER-alpha) signaling pathway using the BG1 cell line (AID 743080; calls by dose curve;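 also: BG1 cells stimulated with 17beta-estradiol alongside compound; nearly all actives have a fitted effect of over 25% in size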)
# Conditions: BG1Luc4E2 ERE-luciferase antagonist mode, luminescence; series mostly up to 70.3 µM; activity change, negative = inhibition: at the top concentration
# Method in brief: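 Readout is ONE-Glo luminescence, taken 30 min at room temperature after reagent addition, preceded by a CellTiter-Fluor viability read; BG1-Luc-4E2 cells had received compound and 17beta-estradiol for 21.5 h at 37 C.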
SMILES,"activity change, negative = inhibition",Potency
CCC(C)(C)O,-1.45%,–
CN[C@@H](C)[C@H](O)c1ccccc1,1.46%,–
CCOP(=S)(S)OCC,2.58% [at 95 µM],–
OC[P+](CO)(CO)CO,–,inactive
CCC[N+](CCC)(CCC)CCC,1.77%,–
CC(C)(C)NCC(O)c1ccccc1Cl (configuration not stated),-1.55%,–
CCN(C(C)=O)c1cccc(-c2ccnc3c(C#N)cnn23)c1,-2.18%,–
CCC(C)(C)c1ccc(O)c(C(C)(C)CC)c1,–,61.1 µM (active)
CCCC(C)(COC(N)=O)COC(=O)NC(C)C (configuration not stated),–,inactive
CON(C)C(=O)Nc1ccc(Cl)cc1,1.67%,–
Cc1nc(N(C)C)nc(OC(=O)N(C)C)c1C,-8.84%,–
CCOP(=O)(O)C(N)=O,5.94%,–
COC(=O)Cc1ccccc1,11.7%,–
O=C(NC(=O)c1cc(F)c(F)cc1Cl)Nc1cc(F)ccc1N1CCC(C(=O)O)CC1,5.85%,–
CCOC(=O)c1cncn1C(C)c1ccccc1 (configuration not stated),-9.95% [at 32.5 µM],–

# Test system: not listed separately
# Experiment: qHTS assay to identify small molecule antagonists of the estrogen receptor alpha (ER-alpha) signaling pathway using the BG1 cell line - cell viability counter screen (AID 743081);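 also: compound given together with 17beta-estradiol as the ER stimulus; nearly all actives have a fitted effect of over 45% in size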
# Conditions: BG1Luc4E2 viability, CellTiter-Fluor, 22 h; series mostly up to 70.3 µM; activity change, negative = cytotoxicity: at the top concentration
SMILES,Potency,"activity change, negative = cytotoxicity"
C[CH2][Hg][S]c1ccccc1C(=O)O,21.1 µM (active) and 17.2 µM (active),–
CCC(C)(C)O,–,13.3%
CCCCCCCCCCCCCCCl,–,5.02% [at 95 µM]
CN[C@@H](C)[C@H](O)c1ccccc1,–,-2.5%
CCOP(=S)(S)OCC,–,-8.5% [at 95 µM]
OC[P+](CO)(CO)CO,inactive,–
CCC[N+](CCC)(CCC)CCC,–,4.37%
CC1(C)CC(=O)CC(C)(C)N1[O],–,12.3%
O=C(Cc1ccccc1)c1ccccc1,–,4.07%
C[N+](C)(C)CC1CO1 (configuration not stated),–,0.694%
CCOP(=O)(SC(C)CC)N1CCSC1=O (configuration not stated),–,0.0281%
COCc1cnc(C2=NC(C)(C(C)C)C(=O)N2)c(C(=O)O)c1 (configuration not stated),–,-6.76%
CC(C)(C)NCC(O)c1ccccc1Cl (configuration not stated),–,0.757%
CCN(C(C)=O)c1cccc(-c2ccnc3c(C#N)cnn23)c1,–,1.62%
N#CC(C#N)=Cc1ccc(O)c(O)c1,–,-9.12%
OCCCl,–,1.84%
O=S(=O)(Cl)Cl,–,3.29%
CC(C)OC(=O)Cc1ccccc1,–,-0.824% [at 95 µM]

SMILES,Potency,"activity change, negative = cytotoxicity"
NC(=S)c1c(Cl)cccc1Cl,–,12.6%
CCCC(C)(COC(N)=O)COC(=O)NC(C)C (configuration not stated),–,-2.89%
CON(C)C(=O)Nc1ccc(Cl)cc1,–,3.93%
Cc1nc(N(C)C)nc(OC(=O)N(C)C)c1C,–,1.47%
CCOP(=O)(O)C(N)=O,–,-4.36%
COC(=O)Cc1ccccc1,–,7.35%
Clc1ccccc1,–,-1.95%
CC(C)C1(C)N=C(c2ncccc2C(=O)O)NC1=O (configuration not stated),–,-5.64%
CCCCCCCCCCCCN=C(N)N,–,-12.7% [at 3.79 µM]
CC1(C)[C@H](C(=O)O[C@H](C#N)c2cccc(Oc3ccccc3)c2)[C@@H]1C=C(Br)Br,inactive,–
O=C(NC(=O)c1cc(F)c(F)cc1Cl)Nc1cc(F)ccc1N1CCC(C(=O)O)CC1,–,8.85%
CC(=O)OC(c1ccccc1)C(Cl)(Cl)Cl (configuration not stated),–,-5.08%
CCOC(=O)NC(O)C(Cl)(Cl)Cl (configuration not stated),–,16.9%
O=C(CCl)CCl,–,-27.8% [at 95 µM]
CC(Cc1ccccc1)NCc1ccccc1Cl (configuration not stated),–,-2.94%
CCOC(=O)c1cncn1C(C)c1ccccc1 (configuration not stated),–,-0.438% [at 32.5 µM]
CC(C)(C)OOC(C)(C)CCC(C)(C)OOC(C)(C)C,–,0.0079%

# Target: Aromatase (Homo sapiens) (UniProt P11511)
# Sequence (P11511 whole entry, looked up): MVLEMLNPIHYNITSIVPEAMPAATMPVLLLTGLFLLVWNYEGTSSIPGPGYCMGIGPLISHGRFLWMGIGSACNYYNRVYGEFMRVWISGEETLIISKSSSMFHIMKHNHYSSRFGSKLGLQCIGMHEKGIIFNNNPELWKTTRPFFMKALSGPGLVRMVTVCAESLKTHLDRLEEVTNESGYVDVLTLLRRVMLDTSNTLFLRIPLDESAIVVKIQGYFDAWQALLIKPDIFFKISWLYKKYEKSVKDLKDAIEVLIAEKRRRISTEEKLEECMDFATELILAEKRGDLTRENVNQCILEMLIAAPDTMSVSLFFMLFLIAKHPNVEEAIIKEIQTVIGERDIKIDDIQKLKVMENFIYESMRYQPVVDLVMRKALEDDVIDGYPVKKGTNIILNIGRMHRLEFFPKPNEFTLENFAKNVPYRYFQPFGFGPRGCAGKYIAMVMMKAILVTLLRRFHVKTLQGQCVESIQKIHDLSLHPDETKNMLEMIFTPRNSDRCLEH
# Experiment: qHTS assay to identify aromatase inhibitors (AID 743083); also: nearly all actives have a fitted effect of over 55% in size
# Conditions: MCF-7 aro ERE, testosterone-driven ERE luciferase, 24 h; series mostly up to 70.3 µM; activity, negative = inhibition: at the top concentration
SMILES,Potency,"activity, negative = inhibition"
C[CH2][Hg][S]c1ccccc1C(=O)O,5.96 µM (active) and 1.09 µM (active),–
CCC(C)(C)O,–,7.82%
CCCCCCCCCCCCCCCl,–,14.1% [at 95 µM]
CN[C@@H](C)[C@H](O)c1ccccc1,–,-10.5%
CCOP(=S)(S)OCC,–,9.72% [at 95 µM]
OC[P+](CO)(CO)CO,–,-9.97%
CCC[N+](CCC)(CCC)CCC,–,11.3%
CC1(C)CC(=O)CC(C)(C)N1[O],–,-7.38%
O=C(Cc1ccccc1)c1ccccc1,–,5.37%
COc1ccc(C(=O)c2c(C)n(CCN3CCOCC3)c3ccccc23)cc1,–,-11.5%
C[N+](C)(C)CC1CO1 (configuration not stated),–,7.07%
CCOP(=O)(SC(C)CC)N1CCSC1=O (configuration not stated),–,3.95%
COCc1cnc(C2=NC(C)(C(C)C)C(=O)N2)c(C(=O)O)c1 (configuration not stated),–,22.9%
CC(C)(C)NCC(O)c1ccccc1Cl (configuration not stated),–,-5.16%
CCN(C(C)=O)c1cccc(-c2ccnc3c(C#N)cnn23)c1,–,15.8%
N#CC(C#N)=Cc1ccc(O)c(O)c1,–,-11.7%
OCCCl,–,12.2%
O=S(=O)(Cl)Cl,–,11.9%

SMILES,Potency,"activity, negative = inhibition"
CCC(C)(C)c1ccc(O)c(C(C)(C)CC)c1,60.4 µM (active) and 30.6 µM (active),–
CC(C)OC(=O)Cc1ccccc1,–,-1% [at 95 µM]
NC(=S)c1c(Cl)cccc1Cl,–,-1.78%
CCCC(C)(COC(N)=O)COC(=O)NC(C)C (configuration not stated),inactive,–
CON(C)C(=O)Nc1ccc(Cl)cc1,–,39.3%
Cc1nc(N(C)C)nc(OC(=O)N(C)C)c1C,–,0.649%
CCOP(=O)(O)C(N)=O,–,18.3%
COC(=O)Cc1ccccc1,–,3.69%
Clc1ccccc1,–,-3.79%
CC(C)C1(C)N=C(c2ncccc2C(=O)O)NC1=O (configuration not stated),–,-2.67%
CCCCCCCCCCCCN=C(N)N,–,-1.41% [at 3.79 µM]
CC1(C)[C@H](C(=O)O[C@H](C#N)c2cccc(Oc3ccccc3)c2)[C@@H]1C=C(Br)Br,inactive,–
O=C(NC(=O)c1cc(F)c(F)cc1Cl)Nc1cc(F)ccc1N1CCC(C(=O)O)CC1,–,-5.87%
CCOC(=O)NC(O)C(Cl)(Cl)Cl (configuration not stated),–,-0.25%
CCC1(CCC(C)C)C(=O)NC(=O)NC1=O,–,-16.8%
O=C(CCl)CCl,44.9 µM (active) and 8.63 µM (active),–
CC(Cc1ccccc1)NCc1ccccc1Cl (configuration not stated),–,-2.88%
CCOC(=O)c1cncn1C(C)c1ccccc1 (configuration not stated),–,-6% [at 32.5 µM]

# Source: PubChem BioAssay (Tox21)
